Screening results as filed in PubChem BioAssay.
HT1080 IDH1KD tx = qHTS for induction of synthetic lethality in tumor cells producing 2HG: qHTS for the HT-1080-IDH1KD cell line. HT-1080 IDH1 knockdown viability, ATP luminescence, 48 h. Potency, µM (series often up to 46.1 µM), for inactives: at the highest dose activity, negative = toxicity, most hits filed as cytotoxic. 360,000 compounds, 2% hits;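 further: 0% = DMSO wells and -100% = cell-free medium wells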
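% activity derives from luminescence (CellTiter-Glo), normalised to DMSO and no-cell wells. HT-1080-IDH1KD cells, 750/well, had 48 h compound exposure at 37 °C.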
KB-3-1 tox = qHTS assay for MDR1-selective chemotherapeutics: Primary screen using the parental adenocarcinoma cell KB-3-1 | KB-3-1 viability, CellTiter-Glo ATP luminescence, 72 h | Potency, µM (titrated, usually from 46.1 µM), usual class: cytotoxic | 400,000 compounds, 1.4% hits; further: on the % scale 0 is the no-effect control and ±100 the full control effect; nearly all actives have a fitted effect of over 60% in size
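72 h, 37 °C compound treatment of KB-3-1 parental cells; CellTiter-Glo added, 10 min, luminescence read. Data corrected against DMSO-only plates and normalized before curve fitting.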
SW480 rerep = A quantitative high throughput screen for small molecules that induce DNA re-replication in SW480 colon adenocarcinoma cells | Potency, µM (doses to about 46.1 µM), for inactives: top-dose re-replication activation, hits mostly activators | AID 624297, 2012 | SW480 DNA re-replication, Hoechst DNA content imaging, 48 h | 340,000 compounds, 1.8% hits; further: % of control where 0% means no effect; nearly all actives have a fitted effect of over 55% in size
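250 cells/well; 23 nL cpd via pin tool; 48 hr, 37 C, 5% CO2; Hoechst 40 min; imager read of total nuclear intensity, ex 405/em 500-530 nm.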
HT1080-NT tox = qHTS for induction of synthetic lethality in tumor cells producing 2HG: qHTS for the HT-1080-NT fibrosarcoma cell line | HT-1080-NT fibrosarcoma viability, CellTiter-Glo ATP luminescence, 48 h | Potency, µM (highest dose often 46.1 µM), without a hit: at the top dose activity, negative = less viability, hits mostly cytotoxic | 360,000 compounds, 1.6% hits;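 further: NT is the 2HG producing partner of a matched IDH1 knockdown line; 0% = DMSO-treated cells and -100% = media-only wells without cells; nearly all actives have a fitted effect of over 55% in size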
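Luminescent CellTiter-Glo readout after 48 hours of compound exposure at 37 degrees C defined viability of HT-1080-NT cells. Activity was normalized to DMSO wells and cell-free media wells; concentration-response curves were fitted and assigned curve classes.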
MCF10A rereplic = A quantitative high throughput screen for small molecules that induce DNA re-replication in MCF 10a normal breast cells | Potency, µM (series often up to 46.1 µM), for the others: at the highest dose activity, positive = re-replication, most hits filed as activators | 350,000 compounds, 2.9% hits | MCF 10A DNA re-replication, Hoechst nuclear intensity, 48 h; further: % of control where 0% means no effect; nearly all actives have a fitted effect of over 50% in size
KB-V1 cytotox = qHTS assay for MDR1-selective chemotherapeutics: Primary screen using the drug-selected MDR subline cells KB-V1 | KB-V1 MDR cells viability, CellTiter-Glo, 72 h | 400,000 compounds, 3.4% hits | Potency, µM (top dose mostly 46.1 µM), usual class: cytotoxic; further: on the % scale 0 is the no-effect control and ±100 the full control effect; nearly all actives have a fitted effect of over 60% in size
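Readout: CellTiter-Glo luminescence, 10 min after addition. Cells: KB-V1 MDR subline, 72 h at 37 degrees C with compound. Analysis: corrected, normalized data fitted to concentration-effect curves.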
Starred values were filed as active, the others as inactive; i = inactive; ? = inconclusive; · = no result shown; [ ] = dose if it differs, or a comment. Compounds with a hit are over-represented: about 8% of the library has one in this group of screens. The call rests on the fitted dose curve; in most records, active means well fitted curve in the direction sought with a large enough effect; inconclusive means small, poorly fitted or top-dose-only effect, or another doubt; inactive means no such curve, though single readings can be large; an effect the other way counts as inactive or inconclusive. Potency means the concentration at half of the fitted maximal effect.

SMILES	HT1080 IDH1KD tx	KB-3-1 tox	SW480 rerep	HT1080-NT tox	MCF10A rereplic	KB-V1 cytotox
Cn1c(COc2ccccc2)nnc1SCCSc1nnc(COc2ccccc2)n1C	0%	i	4%	1%	18%	?
S=C(Nc1ccc(Cl)cc1)Nc1ccc2c(c1)OCCO2	0%	i	5.2µM*	4%	11%	i
COc1ccc(N2C(=O)CC(N3CCC(O)(c4ccc(Br)cc4)CC3)C2=O)cc1 (stereo unspecified)	-1%	i	-2%	-3%	5%	i
COC(=O)c1ccc(COC(=O)c2ccc(N(C)C)cc2)cc1	23%[9.24 µM]	i	?	5%	8.2µM*	i
COc1ccccc1N1CCN(C(=O)c2ccccc2SCC(=O)NCc2ccco2)CC1	3%	i	0%	1%	11%	?
CC1=NNC(=O)C(CC(=O)Nc2ccc(Cl)c(Cl)c2)C1 (stereo unspecified)	-9%	i	0%	-1%	-1%	i
Cc1cccc(OCCCC(=O)Nc2ccccc2C(F)(F)F)c1	-6%	i	-1%	-2%	1%	i
Cc1cc(C)nc(N/N=C/C2=C(N3CCOCC3)C(=C/c3ccccc3)/CC2)n1	-5%	?	16µM*	-2%	8.2µM*	2.3µM*
CC(C)C(=O)Nc1cccc(COc2ccccc2CN(Cc2ccccc2)C(=O)OC(C)(C)C)c1	-28%	?	?	-12%	12µM*	?
CC1(C)Cc2nc3sc(C(=O)NCCO)c(N)c3cc2CO1	-3%	i	-6%	?	-4%	i
CCn1c(SCC#N)nc2ccccc2c1=O	-6%	i	?	-1%	-3%	i
COc1ccc(-c2cnc3c(NC(C)=O)cc(-c4ccsc4)cn23)cc1OC	-28%	i	·	-23%	·	?
COc1ccccc1-c1noc(-c2ccccc2C(=O)NCC2CCCO2)n1 (stereo unspecified)	-15%	i	-1%	-19%	-1%	i
CC(C)(C)OC(=O)N(Cc1ccccc1)Cc1ccccc1OCc1ccc(NC(=O)C2CCC2)cc1	-25%	i	?	-14%	?	?
O=C(c1ccc([N+](=O)[O-])s1)N1CCN(c2cccc(Cl)c2)CC1	6%	?	?	4%	?	16µM*
O=C(Nc1nnc(-c2ccccc2)o1)c1nc2ccccc2s1	-24%	i	-4%	-2%	23µM*	i
CCS(=O)(=O)c1ccc(C=NNc2nc3ccccc3o2)cc1	12%	i	-3%	2%	2%	18µM*
Cc1csc(SCC(=O)c2cc(C)n(Cc3cccs3)c2C)n1	?	?	1%	-10%	22%	?
CC(=O)Nc1ccc(C(=O)OCC(=O)NC(=O)NC2CCCCC2)cc1	-7%	i	-7%	7%	9%	i
CC(C)N(c1ccc(C=O)cc1)C(C)C	·	i	·	·	·	i
CCOc1ccccc1NC(=O)c1c(NC(=O)COc2ccccc2)sc2c1CCCCC2	·	4.6µM*	·	·	·	?
CCOc1ccccc1C(=O)Nc1ccccc1C(N)=O	-18%	i	-5%	2%	4%	13µM*
COc1ccc(C2CC(c3ccccc3)=NN2c2ccc(S(N)(=O)=O)cc2)cc1 (stereo unspecified)	?	i	16µM*	?	0.58µM*	?
O=C1CN(C(=O)COC(=O)c2ccccc2O)c2ccccc2N1	18%	i	-2%	?	-3%	i
O=C(Cn1cnc2c(nnn2Cc2ccccc2)c1=O)NCc1ccccc1Cl	5%	i	-19%	8%	0%	i
SMILES	HT1080 IDH1KD tx	KB-3-1 tox	SW480 rerep	HT1080-NT tox	MCF10A rereplic	KB-V1 cytotox
CC(O)C(NS(=O)(=O)c1ccc(Cl)cc1)C(=O)OCC(=O)Nc1cccnc1Cl (stereo unspecified)	3%	i	4%	6%	3%	i
O=C(N/N=C/c1ccco1)c1ccccc1OCc1ccccc1Cl	-10%	i	-6%	-8%	1%	i
CCCCC(=O)Nc1nnc(S(=O)(=O)N2CCCCCC2)s1	5%	i	31%	4%	2%	i
OCC[C@H]1C[C@H](O)[C@@H](O)[C@]2(CCCO2)O1	11%	i	0%	6%	10%	i
COc1ccccc1/C=N/NC(=O)CSc1ccc2ccccc2n1	?	i	?	?	16µM*	i
Cc1ccc(C(=O)c2ccccc2C(=O)OCC(=O)Nc2ccc(SC(F)F)cc2)cc1	?	i	22%	-16%	?	12µM*
C=CCNc1nc2c(c(=O)n(C)c(=O)n2C)n1CCCCCC	-10%	1.5µM*	1%	-1%	15%	1.5µM*
c1ccc2nc3c(cc2c1)CCCCC3	2%	i	18µM*	2%	?	i
COc1ccc(CN(C)C(=O)c2cc(S(=O)(=O)NCc3ccccc3)ccc2C)c(OC)c1	-3%	i	-22%	-1%	7%	i
CCCCCC(=O)N1C[C@@H](n2cc(COC(=O)c3ccccc3)nn2)[C@H](O)C[C@@H]1c1ccc(C)cc1	9%	i	·	18%	·	i
COc1ccc(CCCC(=O)N/N=C/c2cccc(OC)c2O)cc1C	?	?	?	?	1.5µM*	?
